# Compound activity deposited in PubChem by National Center for Advancing Translational Sciences (NCATS).
# GoLoco inh red = qHTS Assay for Inhibitors of RGS12 GoLoco Motif Activity (Red Fluorophore). Guanine nucleotide-binding protein G(i) subunit alpha-1 (Homo sapiens), P63096. Gai1:RGS12 GoLoco peptide FP, rhodamine, 10 min. Potency, µM (doses to about 61.6 µM), inactives show at the top dose activity, negative = inhibition, usual class: inhibitors. 230,000 compounds, 0.44% hits. AID 880, 2007; active = well fitted inhibition curve with a large enough effect, not every such curve was filed as active; inactive = no such curve, though single readings can be large or run the other way; note: potency is the fitted concentration of half-maximal effect; % is set by controls: 0 for no effect and ±100 for the full control effect; nearly all actives have a fitted effect of over 30% in size
# ERG-DNA inh = qHTS for Small Molecule Inhibitors of the ERG Ets/DNA interaction. Transcriptional regulator ERG (Homo sapiens), P11308. fluorescence polarization, His-ERG Ets domain / labelled DNA. Potency, µM (highest dose often 76.9 µM), for inactives: at the highest dose FP activity, negative = inhibition, actives largely listed as inhibitors. 370,000 compounds, 0.028% hits; active = well fitted inhibition curve with a large enough effect in the polarisation, with a control signal flat; inconclusive = small, poorly fitted or top-dose-only effect, or effect the other way, or a change in a side signal; inactive = no such curve, though single readings can be large or run the other way; the % refers to the polarisation;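 note: polarization taken with two DNA probes labelled with fluorescein and Texas red; potency is the fitted concentration of half-maximal effect; % of control where 0% means no effect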
#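 His-tagged ERG Ets domain (1 uM in the protein solution; 300mM KCl, 50mM Tris-HCl, 1mM EDTA, 1mM DTT, pH 7.5) received compound, then a probe mix of 5 nM fluorescein-DNA and 100nM Texas-615-DNA. Fluorescence polarization was read for both dyes.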
# Menin MLL FP FL = qHTS Assay for Inhibitors Targeting the Menin-MLL Interaction in MLL Related Leukemias: Competition With Fluorescein Labeled MLL-derived Peptide; 290,000 tested, under 10 active; FP activity change, % at 61.4 µM; Fluorescence polarization, fluorescein-MLL peptide displacement from menin; active = well fitted curve in the direction sought with a large enough effect in the polarisation, not every such curve was filed as active; inconclusive = small, poorly fitted or top-dose-only effect, or effect the other way, or a change in a side signal; inactive = no such curve, though single readings can be large or run the other way; the % refers to the polarisation; note: % of control where 0% means no effect
# Menin-MLL TR inh = qHTS Assay for Inhibitors Targeting the Menin-MLL Interaction in MLL Related Leukemias: Competition With Texas Red Labeled MLL-derived Mutant Peptide | O00255 | AID 1768, 2009 | Potency, µM (top dose mostly 61.6 µM), inactives show at the highest dose FP activity change, negative = inhibition, usual class: inhibitors | Menin + Texas Red MLL mutant peptide, fluorescence polarization | 270,000 compounds, 0.23% hits; active = well fitted inhibition curve with a large enough effect in the polarisation, with a control signal flat, not every such curve was filed as active; inconclusive = small, poorly fitted or top-dose-only effect, or effect the other way, or a change in a side signal; inactive = no such curve, though single readings can be large or run the other way; the % refers to the polarisation; note: potency is the fitted concentration of half-maximal effect; % of control where 0% means no effect
# MLL CXXC-DNA inh = qHTS Fluorescence Polarization Assay for Inhibitors of MLL CXXC domain - DNA interaction; Histone-lysine N-methyltransferase 2A (Homo sapiens), Q03164; MLL-CXXC / FITC-HOXA9 DNA fluorescence polarization; Potency, µM (top dose mostly 115 µM), inactives show at the highest dose activity change, negative = inhibition, usual class: inhibitors; 290,000 compounds, 0.037% hits; AID 2662, 2010; active = well fitted inhibition curve with a large enough effect in the polarisation, with a control signal flat, not every such curve was filed as active; inconclusive = small, poorly fitted or top-dose-only effect, or effect the other way, or a change in a side signal; inactive = no such curve, though single readings can be large or run the other way; the % refers to the polarisation; note: potency is the fitted concentration of half-maximal effect
#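 Steps: dispense CXXC domain solution (7 uM) → pin compounds or unlabeled HOX-A9 DNA control → 5 min ambient → add FLSN-HOX-A9 solution (50 nM) → spin → 30 min ambient → fluorescence polarization. Tris pH 7.5/NaCl/DTT/BSA buffer.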
# MLL CXXC Fl = qHTS Fluorescence Polarization (FP) Assay for Inhibitors of MLL CXXC domain - DNA interaction: Fluorescein FP; 200 compounds, 70% hits; shares compounds with MLL CXXC-DNA inh; MLL CXXC-DNA binding, fluorescein FP; Potency, µM (doses to about 345 µM), inactives show top-dose activity change, negative = inhibition, hits mostly inhibitors; AID 624160, 2012; note: potency is the fitted concentration of half-maximal effect; nearly all actives have a fitted effect of over 80% in size
# MLL CXXC TxRed = qHTS Fluorescence Polarization (FP) Assay for Inhibitors of MLL CXXC domain - DNA interaction: Texas Red FP; shares compounds with MLL CXXC-DNA inh; MLL CXXC-DNA binding, Texas Red fluorescence polarization; Potency, µM (highest dose often 345 µM), inactives show top-dose activity change, negative = inhibition, most hits filed as inhibitors; 200 compounds, 40% hits; AID 624161, 2012; note: potency is the fitted concentration of half-maximal effect; % is set by controls: 0 for no effect and ±100 for the full control effect; nearly all actives have a fitted effect of over 75% in size
# MLL CXXC HTRF = qHTS Fluorescence Polarization (FP) Assay for Inhibitors of MLL CXXC domain - DNA interaction: HTRF Assay. MLL CXXC-DNA binding, HTRF, biochemical. 210 compounds, 30% hits. Potency, µM (titrated, usually from 172 µM), inactives show at the highest dose activity change, negative = inhibition, hits mostly inhibitors. shares compounds with MLL CXXC-DNA inh; note: % is set by controls: 0 for no effect and ±100 for the full control effect; nearly all actives have a fitted effect of over 80% in size
# Starred values were filed as active, the others as inactive; ? = inconclusive; / = no result given; [ ] = another dose, or the depositor's remark. Many of the other results were omitted from the sample, so hits are more common in it than they were. Unless noted, calls come from the whole dose curve; as a rule, active = well fitted inhibition curve with a large enough effect; inconclusive = small, poorly fitted or top-dose-only effect; inactive = no such curve, though single readings can be large or run the other way.
SMILES,GoLoco inh red,ERG-DNA inh,Menin MLL FP FL,Menin-MLL TR inh,MLL CXXC-DNA inh,MLL CXXC Fl,MLL CXXC TxRed,MLL CXXC HTRF
CCC(C)c1ccc(NC(=O)Nc2cccnc2)cc1 (centres undefined),/,-2%,-6,?,?,-7%,?,1%
COC(=O)c1cc2c(-c3ccccc3)cc3ccccn3c-2c1C(=O)OC,49%,1%,?,?,-14%,/,/,/
C[C@@H]1C(=O)N(S(=O)(=O)c2ccc([N+](=O)[O-])cc2)[C@H]1c1ccc(F)cc1,/,/,0,-14%,/,/,/,/
Cc1ncc2c(c1OC(=O)c1ccccc1)COC(C)(C)OC2,3%,4%,2,-8%,124%,/,/,/
O=C(N/N=C/c1ccc(OCc2ccccc2)cc1)c1ccncc1,7%,-14%,3,15%,-2%,/,/,/
O=C1c2c(O)ccc(O)c2C(=O)c2c(NCCNCCO)ccc(NCCNCCO)c21,14%,-5%,?,?,?,6.8µM*,12µM*,7.3µM*
CC(C)C(=O)Nc1c(-c2ccc(Cl)cc2)c(=O)c2ccccc2n1C,/,4%,2,23%,?,?,-4%,0%
CO[C@H](C(=O)[C@@H](O)[C@@H](C)O)C1Cc2cc3cc(O[C@H]4C[C@@H](O[C@H]5C[C@@H](O)[C@H](O)[C@@H](C)O5)[C@@H](O)[C@@H](C)O4)c(C)c(O)c3c(O)c2C(=O)[C@H]1O[C@H]1C[C@@H](O[C@H]2C[C@@H](O[C@H]3C[C@](C)(O)[C@H](O)[C@@H](C)O3)[C@H](O)[C@@H](C)O2)[C@H](O)[C@@H](C)O1 (some centres undefined),/,/,?,-8%,40µM*,26%,17%,83%
COc1ccc(-n2c(=O)c3sc4ccccc4c3n(C)c2=O)cc1,/,1%,/,/,/,/,/,/
CC1(C)CC(=O)C(C(C2=C(O)CC(C)(C)CC2=O)c2ccc(Br)s2)C(=O)C1 (centres undefined),-3%,5%,5,24%,?,40µM*,37%,15µM*
CC(=O)OCCn1c2nc(=O)[nH]c(=O)c-2nc2cc(C)c(C)cc21,14µM*,35µM*,?,-2%,?,1.8µM*,2%,14%
COc1ccc2oc(-c3ccc(O)cc3)cc(=O)c2c1,8%,/,?,33%,/,/,/,/
COc1cc(/C=C(/C#N)C(=O)Nc2ccccc2)ccc1OCc1ccc(C(=O)O)cc1,4%,6%,5,48%,-6%,/,/,/
CCn1cc([N+](=O)[O-])c(C(=O)N2N=C(c3ccc(Cl)c(Cl)c3)CC2c2ccccc2O)n1 (centres undefined),9%,0%,-2,0%,-9%,/,/,/
O=C1NN(c2ccccc2)C(=O)/C1=C\c1ccc2c(c1)OCO2,/,-2%,2,9%,?,28µM*,?,0%
CNC(=O)c1cc(Nc2nnc(-c3ccc(C)c(S(N)(=O)=O)c3)c3ccccc23)ccc1OC,/,-3%,0,5%,?,142µM*,14%,12%
CCCC(=O)OC[C@@H](OC(=O)CCC)[C@@H](OC(=O)CCC)[C@H](Cn1c2nc(=O)[nH]c(=O)c-2nc2cc(C)c(C)cc21)OC(=O)CCC,/,/,?,-21%,?,14µM*,?,23%
Cc1cc(C)n(CC(=O)Nc2ccc(F)c(F)c2)c(=O)c1C#N,/,1%,/,/,/,/,/,/
CCC(C=C[C@@H]1OC(=O)C=C[C@H]1C)=C[C@H](C)CC=CC(C)=C[C@@H](C)C(=O)[C@@H](C)[C@H](O)[C@@H](C)CC(C)=CC(=O)O,2%[0.551 µM],/,-7[2.29 µM],-22%[2.28 µM],/,/,/,/
N#CC(C#N)=C1C=C2C=C(N3CCCCCC3)CCC2CC1 (centres undefined),-115%,?,?,?,?,0.45µM*,71µM*,217%
COC(C(=O)C(O)C(C)O)C1Cc2cc3cc(OC4CC(OC5CC(O)C(O)C(C)O5)C(O)C(C)O4)c(C)c(O)c3c(O)c2C(=O)C1OC1CC(OC2CC(OC3CC(C)(O)C(O)C(C)O3)C(O)C(C)O2)C(O)C(C)O1 (centres undefined),/,/,?,-6%,?,/,/,72%
O=C(O)c1cccc(-n2cccc2C=C2C(=O)c3ccccc3C2=O)c1,20%,6%,8,?,?,179µM*,?,25%
COCCCNc1c2c3c(cccc3[nH]c1=O)C(=O)c1ccccc1-2,4.5µM*,7.1µM*,?,32µM*,?,0.56µM*,63µM*,25%
COc1ccc(/C=C2/SC(=S)NC2=O)cc1OCc1ccccc1,/,15%,8,?,?,?,22%,30%
CCc1ccc(S(=O)(=O)Nc2ccc3[nH]c(=O)sc3c2)cc1,/,2%,/,/,/,/,/,/
COc1cc(/C=C2/C(=O)NN(c3ccc(C)c(Cl)c3)C2=O)cc([N+](=O)[O-])c1O,/,0%,1,?,?,80µM*,113µM*,33%
COc1cc(/C=C(\C#N)C(=O)Nc2ccc(C(=O)O)cc2)ccc1OC(=O)c1cccc(F)c1,/,30%,?,28%,?,3%,37%,-48%
COc1ccc(Nc2nnc(-c3ccc(C)c(S(N)(=O)=O)c3)c3ccccc23)cc1,/,1%,/,/,/,/,/,/
